Values without a mark were called inactive. For part of these data: Entries with a potency or affinity are not part of this list. Activity calls are given as the source filed them. Unless noted, no rule for the calls is given here.

As usually defined, the inhibition is the drop in the measured response relative to a control, in per cent.

Assay [1] is described as follows: antimalarial activity against Dd2 strain (AID 2302;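 active = growth inhibition above 50% at the single 2 µM test dose, taken to imply half-maximal potency below 2 µM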;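 also: 0% = DMSO untreated growth and 100% = chloroquine plus artemisinin killed control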). The note with it: P. falciparum Dd2 in RBCs, LDH growth readout, 72 h; at 2 µM; active compounds read high.
Assay [2] can be described thus: human hepatoma cell viability loss – ATP luminescence, cytotoxicity control for P. falciparum antimalarial project, primary screen (AID 2303;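 active = inhibition above 50%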;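 also: 0% = DMSO wells and 100% = digitonin-killed cells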). Particulars: HepG2 viability, 24-48 h, at 10 µM, active compounds read high.
Assay [3] concerns the target L-lactate dehydrogenase (Plasmodium falciparum (isolate CDC / Honduras)) (UniProt Q27743). Briefly: PfLDH activity inhibition – cell lysate, 3D7 strain, counter-screen for P. falciparum growth inhibition project (AID 2304).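 Also: 0% = vehicle and 100% = reference inhibitor.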 Particulars: P. falciparum 3D7 crude extract, LDH APAD/NBT absorbance; at 2 µM; active compounds read high.
Assay [4] in a line: inhibition of 3D7 malaria parasite growth – strain 3D7 (AID 2306).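 Also: 0% = DMSO wells and 100% = chloroquine plus artemisinin control wells.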 Particulars: P. falciparum 3D7 erythrocytic growth, LDH absorbance, 72 h; at 2 µM; active compounds read high.
Assay [5] concerns the target Calcium-dependent protein kinase 1 (Plasmodium falciparum (isolate 3D7)) (UniProt P62344). Briefly: PfCDPK1 kinase inhibitors, biochemical, TCAMS library (AID 1159585; cut-off not given, nearly all actives have IC50 up to about 0.98 µM;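 also: inhibitors leave more ATP so luminescence rises with inhibition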). Particulars: recombinant PfCDPK1, Kinase-Glo ATP depletion luminescence.
Assay [6] addresses Plasmodium falciparum protein kinase 6 (PK6, PF3D7_1337100) (UniProt Q8IDW1). Briefly: PfPK6 kinase inhibitors, biochemical, TCAMS library (AID 1159586). Particulars: recombinant PfPK6, Kinase-Glo ATP depletion luminescence. (In Kinase-Glo more light means more ATP remaining.)
Assay [7] addresses Protein kinase 7 (PK7), Plasmodium falciparum 3D7 (PF3D7_0213400) (UniProt Q7YTF7). Briefly: inhibition of Plasmodium PK7 catalytic activity – biochemical, TCAMS antimalarial set, Kinase-Glo luminescence (AID 1159587). Particulars: recombinant PfPK7, Kinase-Glo ATP depletion luminescence.
Assay [8] concerns the target Calcium-dependent protein kinase 4 (Plasmodium falciparum (isolate 3D7)) (UniProt Q8IBS5). Briefly: PfCDPK4 kinase inhibitors, biochemical, TCAMS library (AID 1159588; cut-off not given, nearly all actives have IC50 up to about 0.91 µM). Particulars: recombinant PfCDPK4, Kinase-Glo ATP depletion luminescence.

Sequence of Protein kinase 7 (PK7), Plasmodium falciparum 3D7 (PF3D7_0213400) (Q7YTF7 1-343): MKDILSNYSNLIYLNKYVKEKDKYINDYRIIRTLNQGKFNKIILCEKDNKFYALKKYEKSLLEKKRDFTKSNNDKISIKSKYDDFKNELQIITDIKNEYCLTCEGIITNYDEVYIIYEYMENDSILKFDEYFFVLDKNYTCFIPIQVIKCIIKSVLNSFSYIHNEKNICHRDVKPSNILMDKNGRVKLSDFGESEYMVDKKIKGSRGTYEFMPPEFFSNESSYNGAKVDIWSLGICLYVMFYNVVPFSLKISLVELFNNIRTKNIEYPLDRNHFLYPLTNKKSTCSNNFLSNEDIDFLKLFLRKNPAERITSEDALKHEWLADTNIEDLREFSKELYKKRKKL
Sequence of Plasmodium falciparum protein kinase 6 (PK6, PF3D7_1337100) (Q8IDW1 1-305): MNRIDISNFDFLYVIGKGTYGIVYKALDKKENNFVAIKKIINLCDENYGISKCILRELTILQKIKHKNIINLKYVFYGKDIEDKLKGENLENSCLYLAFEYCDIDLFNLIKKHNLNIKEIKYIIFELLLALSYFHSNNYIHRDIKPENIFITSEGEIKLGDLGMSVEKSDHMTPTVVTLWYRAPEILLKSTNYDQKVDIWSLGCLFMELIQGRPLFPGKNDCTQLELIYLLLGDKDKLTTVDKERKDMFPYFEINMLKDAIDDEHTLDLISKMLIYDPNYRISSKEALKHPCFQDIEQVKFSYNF
Sequence of Calcium-dependent protein kinase 1 (Plasmodium falciparum (isolate 3D7)) (P62344 whole entry, looked up): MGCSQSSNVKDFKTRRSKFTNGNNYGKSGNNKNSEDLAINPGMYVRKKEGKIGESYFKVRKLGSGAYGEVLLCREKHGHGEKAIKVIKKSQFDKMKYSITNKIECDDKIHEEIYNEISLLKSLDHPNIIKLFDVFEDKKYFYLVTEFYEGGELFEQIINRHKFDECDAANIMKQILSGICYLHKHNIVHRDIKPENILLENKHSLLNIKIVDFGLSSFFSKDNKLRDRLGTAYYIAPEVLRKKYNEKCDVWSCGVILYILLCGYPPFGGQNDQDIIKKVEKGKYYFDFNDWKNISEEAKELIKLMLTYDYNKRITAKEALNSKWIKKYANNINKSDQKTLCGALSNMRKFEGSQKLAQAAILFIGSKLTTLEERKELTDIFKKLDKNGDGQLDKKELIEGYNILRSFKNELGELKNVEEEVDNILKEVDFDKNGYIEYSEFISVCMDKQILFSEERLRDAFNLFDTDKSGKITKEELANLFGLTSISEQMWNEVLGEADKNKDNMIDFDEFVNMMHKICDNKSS
Sequence of L-lactate dehydrogenase (Plasmodium falciparum (isolate CDC / Honduras)) (Q27743 whole entry, looked up): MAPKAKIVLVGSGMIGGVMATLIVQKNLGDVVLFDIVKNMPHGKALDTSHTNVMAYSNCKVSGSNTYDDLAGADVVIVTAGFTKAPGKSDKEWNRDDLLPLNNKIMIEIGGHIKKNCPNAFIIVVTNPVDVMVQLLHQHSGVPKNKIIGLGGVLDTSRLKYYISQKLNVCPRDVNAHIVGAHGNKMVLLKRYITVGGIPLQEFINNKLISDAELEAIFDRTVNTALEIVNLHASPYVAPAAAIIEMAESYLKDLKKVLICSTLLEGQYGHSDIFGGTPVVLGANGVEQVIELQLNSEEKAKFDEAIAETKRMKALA
Sequence of Calcium-dependent protein kinase 4 (Plasmodium falciparum (isolate 3D7)) (Q8IBS5 whole entry, looked up): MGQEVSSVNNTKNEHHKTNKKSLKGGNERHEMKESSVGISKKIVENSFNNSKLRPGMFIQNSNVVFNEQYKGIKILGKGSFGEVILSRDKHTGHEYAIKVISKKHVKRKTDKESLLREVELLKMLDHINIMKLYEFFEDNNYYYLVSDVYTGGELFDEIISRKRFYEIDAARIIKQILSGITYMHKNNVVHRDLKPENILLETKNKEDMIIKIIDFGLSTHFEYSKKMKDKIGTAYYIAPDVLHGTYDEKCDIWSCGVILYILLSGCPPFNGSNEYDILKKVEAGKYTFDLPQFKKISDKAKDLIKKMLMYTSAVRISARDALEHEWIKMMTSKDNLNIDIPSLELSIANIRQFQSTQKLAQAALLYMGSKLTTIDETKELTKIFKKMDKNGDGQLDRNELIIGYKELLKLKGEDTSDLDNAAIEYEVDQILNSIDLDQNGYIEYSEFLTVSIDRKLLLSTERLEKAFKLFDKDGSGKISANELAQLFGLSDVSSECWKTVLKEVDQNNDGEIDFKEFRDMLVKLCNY

Regarding `O=C(NCc1ccc(Cl)c(Cl)c1)c1cccc(C2CCCN(Cc3ccc4nc[nH]c4c3)C2)c1` (centres undefined), the growth inhibition in assay [1] is 30%; in assay [4] it was 95% (active). The inhibition was 3% in assay [2] and 5% in assay [3]. For the same compound, the result in assay [5], in assay [6], in assay [7] and in assay [8] was inactive.
For `Cc1ccc2[nH]c3c(NCCCN4CCOCC4)ncnc3c2c1`, the growth inhibition in assay [1] was 9%; in assay [4], 101% (active). The values for the inhibition in assay [2] and in assay [3] were -1% and -3%, respectively. Moreover, the outcome in assay [5], in assay [6], in assay [7] and in assay [8] was inactive.
For `Cn1cncc1C(=O)NC1CCN(c2ccnc(Nc3ccc(F)cc3)n2)C1` (centres undefined), the growth inhibition in assay [1] is 83% (active); in assay [4], 97% (active). In addition, the inhibition was 2% in assay [2] and -7% in assay [3]. The result in assay [5], in assay [6], in assay [7] and in assay [8] was inactive.
With `COc1c(C2CCN(CCCCNC(=O)c3ccc(-c4ccc(Cl)cc4)c(O)c3)CC2)ccc2c1CCCC2`, the figures for the growth inhibition in assay [1] and in assay [4] were 99% (active) and 102% (active), respectively. The inhibition was 91% (active) in assay [2] and -5% in assay [3]. The outcome in assay [5], in assay [6], in assay [7] and in assay [8] was inactive.
As for `CC(C)CC1c2[nH]c3ccccc3c(=O)c2CN1C(=O)OC(C)(C)C` (centres undefined), the growth inhibition was 96% (active) in assay [1] and 97% (active) in assay [4]. The inhibition in assay [2] is 2%; in assay [3] it was -4%. Moreover, the outcome in assay [5], in assay [6], in assay [7] and in assay [8] was inactive.
In the case of `CCCCCCCN1CC[C@@H](CCCc2ccnc3ccc(OC)cc23)[C@@H](CCN)C1`, the growth inhibition was 11% in assay [1] and 102% (active) in assay [4]. Also, the results for the inhibition in assay [2] and in assay [3] were 50% (active) and -5%, respectively. Moreover, the result in assay [5], in assay [6], in assay [7] and in assay [8] was inactive.
For `Cc1ccc(Cn2cnc3cc(C(=O)Nc4ccc(-c5ccc(CN(C)C)cc5)cc4)ccc3c2=O)o1`, the growth inhibition was 12% in assay [1] and 82% (active) in assay [4]. Further, the inhibition is 43% in assay [2] and -1% in assay [3]. For the same compound, the result in assay [5], in assay [6], in assay [7] and in assay [8] was inactive.
Turning to `CC[C@H]1CN(Cc2ccco2)CC[C@H]1CCCc1ccnc2ccc(O)cc12`, the growth inhibition in assay [1] was 14%; in assay [4], 93% (active). The results for the inhibition in assay [2] and in assay [3] were 31% and -1%, respectively. In addition, the result in assay [5], in assay [6], in assay [7] and in assay [8] was inactive.
Consider `CCOC(=O)c1cc(C(=O)NCCCCN2CCC(c3ccc(CC)cc3OCC)CC2)ccc1-c1ccc(C(F)(F)F)cc1`, for which the growth inhibition in assay [1] is 71% (active); in assay [4], 99% (active). For the same compound, the values for the inhibition in assay [2] and in assay [3] were 74% (active) and -1%, respectively. Moreover, the result in assay [5], in assay [6], in assay [7] and in assay [8] was inactive.
`COc1ccc(CCN(C)CCCCNC(=O)c2ccc(NC(=O)c3ccc(Cl)cc3)cc2)c(OC)c1`: the growth inhibition in assay [1] was 0%; in assay [4] it was 87% (active). Further, the inhibition was 12% in assay [2] and 4% in assay [3]. Besides, the outcome in assay [5], in assay [6], in assay [7] and in assay [8] was inactive.
For the compound `Nc1nonc1-c1nc2c(-c3cccc(Cl)c3)nccc2n1CCCNC(=O)Cc1ccc(Cl)cc1`, the values for the growth inhibition in assay [1] and in assay [4] were 92% (active) and 94% (active), respectively. Further, the results for the inhibition in assay [2] and in assay [3] were -4% and -2%, respectively. Moreover, the result in assay [5], in assay [6], in assay [7] and in assay [8] was inactive.
In the case of `COc1ccc2nc3cc(Cl)ccc3c(NCCO)c2c1`, the growth inhibition in assay [1] was 93% (active); in assay [4], 101% (active). For the same compound, the inhibition in assay [2] was 12%; in assay [3] it was 9%. Further, the result in assay [5], in assay [6], in assay [7] and in assay [8] was inactive.
Consider `COc1cc(OC)cc(-c2nn(-c3ccc([N+](=O)[O-])cc3C#N)c(=S)n2CC2CCCO2)c1` (centres undefined), for which the growth inhibition in assay [1] was 75% (active); in assay [4] it was 98% (active). The inhibition in assay [2] is 9%; in assay [3], 0%. The result in assay [5], in assay [6], in assay [7] and in assay [8] was inactive.
For the compound `CC(=O)Nc1cccc(C(=O)Nc2ccc(-c3ccc(-c4nc5c(C)cccc5[nH]4)s3)cc2)c1`, the growth inhibition in assay [1] is 20%; in assay [4], 93% (active). Besides, the inhibition in assay [2] is 94% (active); in assay [3], 2%. In addition, the outcome in assay [5], in assay [6], in assay [7] and in assay [8] was inactive.
Consider `Cc1ccc(C(=O)Nc2cc(S(=O)(=O)N3CCCC3)ccc2OCC(F)(F)F)cc1`, for which the results for the growth inhibition in assay [1] and in assay [4] were 3% and 93% (active), respectively. Further, the inhibition in assay [2] was -2%; in assay [3], 3%. In addition, the result in assay [5], in assay [6], in assay [7] and in assay [8] was inactive.
As to `COc1ccc(CCNC(=O)c2cc(C)ccc2O)cc1-c1ccc(C(C)(C)C)cc1`, the growth inhibition in assay [1] was 94% (active); in assay [4], 97% (active). Further, the figures for the inhibition in assay [2] and in assay [3] were 1% and -6%, respectively. For the same compound, the outcome in assay [5], in assay [6], in assay [7] and in assay [8] was inactive.
Turning to `COC(=O)COc1cc(C(=O)NCCCCN2CCC(c3ccc4c(c3OC)CCCC4)CC2)ccc1-c1ccc(Cl)cc1`, the growth inhibition in assay [1] was 21%; in assay [4], 97% (active). The figures for the inhibition in assay [2] and in assay [3] were 32% and 2%, respectively. In addition, the outcome in assay [5], in assay [6], in assay [7] and in assay [8] was inactive.
Regarding `CN1CCN(CCCN(Cc2csc(-c3ccc(CNCc4ccccc4)cc3)n2)S(=O)(=O)c2ccccc2)CC1`, the growth inhibition in assay [1] is 78% (active); in assay [4], 99% (active). The inhibition is 17% in assay [2] and 7% in assay [3]. The outcome in assay [5], in assay [6], in assay [7] and in assay [8] was inactive.

The record behind these values is PubChem BioAssay.
